Values joined by “and” are separate entries in the source; they are usually repeats but may differ in a detail not shown here. Equal entries are not always repeated. Records with an inconclusive call do not appear. Where a call stands in place of a potency, no number is given. More than one record can exist for a structure, and the calls need not agree. Active and inactive are the calls of the source. Calls come from the whole dose curve; as a rule, active = well fitted cell-killing curve with a large enough effect in the repeat runs; inconclusive = weak or mixed curves, or effect the other way; inactive = flat fitted curve, though single readings scatter.
experiment: qHTS RealTime-Glo MT Cell Viability Assay in HEK293 cells - 8 hour (AID 1224887); details: RealTime-Glo luminescence; series mostly up to 76.8 µM; note: nearly all actives have a fitted effect of over 50% in size
Method in brief: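 Kinetic, non-lysing viability readout. Seed HEK293 (600/well) with reagent, incubate 5 h at 37 C/5% CO2, pin 23 nL compound in DMSO, incubate at 37 C, read luminescence at 0, 8, 16, 24, 32, 40 h.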
Potency is the fitted concentration of half-maximal effect.

| Structure (SMILES) | Potency |
| --- | --- |
| CCN(CC)c1ccc2c(C)cc(=O)oc2c1 | inactive |
| CCCN[C@H]1CCc2nc(N)sc2C1 | inactive |
| CC(C)(C)c1ccccc1 | inactive |
| NC12CC3CC(CC(C3)C1)C2 | inactive |
| NC(N)=NC(=O)Cc1c(Cl)cccc1Cl | inactive |
| CC(C)(C)NC(=O)[C@@H]1CN(Cc2cccnc2)CCN1C[C@@H](O)C[C@@H](Cc1ccccc1)C(=O)N[C@H]1c2ccccc2C[C@H]1O | inactive |
| CCCCCCCCCCCCCC[P+](CCCC)(CCCC)CCCC | 24.4 µM (active) and 19.5 µM (active) |
| CCCNC(C)C(=O)Nc1ccccc1C (configuration not stated) | inactive |
| CCOc1ccccc1C(N)=O | inactive |
| CC(=O)CC(C)=O | inactive |
| O=c1n(CC2CO2)c(=O)n(CC2CO2)c(=O)n1CC1CO1 (configuration not stated) | inactive |
| NNCCc1ccccc1 | inactive |
| CC1COC(=O)O1 (configuration not stated) | inactive |
| CC1=CC(=O)c2ccccc2C1=O | 7.76 µM (active) and 16.9 µM (active) |
| O=Nc1ccc(Nc2ccccc2)cc1 | 15.6 µM (active) and 21.9 µM (active) |
| Oc1ccc(Cl)cc1Cc1cc(Cl)ccc1O | 25 µM (active) and inactive |
| CCCCOCCOC(=O)c1ccccc1C(=O)OCCOCCCC | inactive |
| CCn1cc(C(=O)O)c(=O)c2cc(F)c(N3CCNC(C)C3)c(F)c21 (configuration not stated) | inactive |
| O=C(O)CP(=O)(O)O | inactive |
| CCN(CC)C(=O)Nc1ccc(OCC(O)CNC(C)(C)C)c(C(C)=O)c1 (configuration not stated) | inactive |
| CCOc1ccc2c(c1)C(C)=CC(C)(C)N2 | inactive |
| COc1ccc(Cc2cnc(N)nc2N)cc1OC | inactive |

Source: PubChem BioAssay (Tox21)
